In PubChem BioAssay (NCI):
This is part of a sample that, as a whole, favours compounds with a hit. Of some 83,000 tested, about 20% had one in any assay.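 Method: cells in 96-well plates; compound added at one concentration; 48 h incubation; percent growth measured; values under 10 scored active.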 Calls of active or inactive are those of the source.

What follows are compounds tested on HL-60(TB) leukemia (assay: NCI-60 one-dose screen, 48 h (100 = growth as untreated, 0 = no growth, -100 = all killed)). Details: 10 µM unless noted.
For `Cc1nc(Nc2ccccn2)sc1C(=O)/C=C/c1ccc(Br)cc1`, the growth was 41.7% (inactive). For `Cc1ccc(S(=O)(=O)n2cc(CNc3ccc(N4CCOCC4=O)cc3)c3ccccc32)cc1`, the growth was 66.7% (inactive). `COc1cccc(C=Nc2cc(C(C)C)c(O)cc2C)c1O` was tested, and the growth was 85.9% (inactive). In the case of `CCOC(=O)c1cc(C(=O)c2cc(OC)c(OC)c(OC)c2)n2nc(C)ccc12`, the growth is reported as -24.2% (active). `C#CCN1C(=O)c2ccccc2N(CC#C)C12CCN(Cc1cn(CC(=O)Nc3ccccc3C(N)=O)nn1)CC2` was tested, and the growth was 86.6% (inactive). In the case of `Cc1onc(-c2c(F)cccc2Cl)c1-c1ncc(-c2ccc(Cl)cc2)o1`, the growth is reported as 36.4% (inactive). In the case of `O=C1Nc2ccccc2/C1=C\c1nc(-c2ccccc2)n2ccccc12`, the growth is reported as 85.6% (inactive). For `CC(=O)Nc1ccc(S(=O)(=O)NC2CCCCC2)cc1`, the growth was 96% (inactive). For `CCOC(=O)CSc1nc2sc3c(c2c(=O)n1-c1ccc([N+](=O)[O-])cc1)CCCCC3`, the growth was 88.4% (inactive). With `Cc1ccc2c(c1)C(C)Cc1c(ncnc1-n1cnc3cc(C)ccc31)N2C` (stereo not given) the growth was -22% (active). With `O=C1C(=O)c2cc([N+](=O)[O-])ccc2-c2ccccc21` the growth was -30% (active). `C[C@H]1[C@H](OC(=O)CCC(=O)O)O[C@@H]2O[C@]3(C)CC[C@H]4[C@H](C)CC[C@@H]1[C@@]24OO3` was tested, and the growth was -30.5% (active). With `COc1nc2ccc(C)cc2cc1-c1nc2c(cnn2-c2ccc(Br)cc2)c(=O)[nH]1` the growth was 23.7% (inactive). In the case of `COc1ccc(/C(=N\O)c2cc(C)c(OC)c(C)c2)cc1O`, the growth is reported as -18.3% (active). For `COc1ccc(/C=C(\C#N)c2cc3ccccc3n2C(C)=O)cc1`, the growth was 83.2% (inactive). With `C=C(C)[C@@H]1CC=C2c3sc(-c4ccc(C)cc4)nc3C[C@@H](C)[C@]2(C)C1` the growth was 102% (inactive). In the case of `COc1ccc(-c2nsc3c2NC(=O)CC3c2cccc(F)c2)cc1` (stereo not given), the growth is reported as 39.2% (inactive). `Cn1cc(-c2noc(-c3cn(C)c4ncc(Br)cc34)n2)c2cc(Cl)ccc21` was tested, and the growth was 102% (inactive). With `COc1ccc(-c2nc(NCCO)[nH]c(=O)c2C#N)cc1` the growth was 103% (inactive). `CCC(CCCN1C(=O)c2ccccc2C1=O)Nc1cc(OC)cc2c(C)ccnc12` (stereo not given) was tested, and the growth was 87.4% (inactive). In the case of `COc1ccc(N2CCN(Cc3cc(C(=O)/C=C/c4c[nH]c5ccccc45)ccc3O)CC2)cc1`, the growth is reported as 99.9% (inactive). For `O=C(CCC(=O)OC1CCCC1)OC1CCCC1`, the growth was 103% (inactive). With `COc1ccc2c(c1)C(c1cc(OC)c3c(c1)OCO3)C1=C(COC1=O)N2` (stereo not given) the growth was 4.04% (active). For `O=C(Nc1ccc(N=Cc2ccccc2O)cc1)NC1C=c2ccccc2=CC1` (stereo not given), the growth was 79.4% (inactive). `COC(=O)[C@]12CC[C@@H](C)[C@H](C)[C@@H]1C1=CC[C@@H]3[C@@]4(C)C(C=O)=C[C@@](C)(COC(C)=O)C4=CC[C@@]3(C)[C@]1(C)CC2` was tested, and the growth was -53.1% (active). In the case of `c1ccc(-c2nn(-c3ccccc3)[n+](-c3ccccc3-c3ccccc3)n2)cc1`, the growth is reported as -31.4% (active). In the case of `O=c1ccc(=O)n(-c2nc(-c3ccc([N+](=O)[O-])cc3)cs2)[nH]1`, the growth is reported as 89% (inactive). With `CN(C)c1nc2c([nH]1)c(=O)n(C)c(=O)n2C` the growth was 108% (inactive). `COc1cc2cc(Oc3ccc(NC(=O)Nc4cccc(C(F)(F)F)c4)cc3)c(C)nc2cc1OCCN1CCCCC1` was tested, and the growth was -51.9% (active). `CC1(C)C2CCC1(C)C1(C2)OCCS1` (stereo not given) was tested, and the growth was 91.3% (inactive). With `O=C(CCCCN1CCOCC1)Nc1ccc(Cn2nnc3c2C(=O)c2nnn(Cc4ccc(NC(=O)CCCCN5CCOCC5)cc4)c2C3=O)cc1` the growth was -28.4% (active). In the case of `O=C1/C(=C/c2ccccc2O)C(=S)SN1Cc1ccco1`, the growth is reported as 92% (inactive). For `Nc1nc(-c2cccc(Br)c2)cc(-c2cc3ccccc3oc2=O)n1`, the growth was 100% (inactive). With `N#Cc1c(N)n(C2OC(CO)C(O)C2O)c2ncnc(N)c12` (stereo not given) the growth was -67.1% (active). In the case of `CN1CCN(Cc2ccc(NC(=O)c3ccc(C#Cc4c(N)ncc5ccc(F)cc45)cc3)cc2C(F)(F)F)CC1`, the growth is reported as -10.7% (active). `O=C(Nc1cccc(Cl)c1)Nc1nccs1` was tested, and the growth was 88.7% (inactive). `COc1ccc(C(=O)N2c3ccccc3Sc3ccccc32)c(OC)c1` was tested, and the growth was 0.583% (active). For `COc1ccc2c(c1)c(-c1noc(-c3cn(C)c4ncc(F)cc34)n1)cn2C`, the growth was 84.6% (inactive). In the case of `Cc1ccc(Cc2cnc(NC(=O)c3ccc4noc(-c5ccccc5)c4c3)s2)cc1`, the growth is reported as 97.7% (inactive). For `Cc1c(Cl)cccc1NS(=O)(=O)c1ccccc1`, the growth was 113% (inactive).
